BAZ2B block – blocks human BAZ2B; 360,000 tested, 4.4% active; Potency, µM (top dose mostly 114 µM), without a hit: top-dose activity change, negative = inhibition, most hits filed as inhibitors; AID 504333; AlphaScreen BAZ2B-H3K14Ac peptide displacement; Q9UIF8; also: % is scaled to controls: 0 for no effect and ±100 for the full control effect; nearly all actives have a fitted effect of over 60% in size
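In this displacement format the biotinylated H3(5-23) peptide acetylated at Lys14 serves as ligand at 50 nM, with BAZ2B at 50 nM in PBS pH 7.4 containing 0.01% Tween-20. Donor and acceptor beads are 10 ug/mL final.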
L3MBTL1 block – blocks human L3MBTL1; AlphaScreen L3MBTL1–H3K9me1 peptide binding; Q9Y468; 230,000 tested, 0.66% active; Potency, µM (top dose mostly 57.1 µM), for inactives: at the top dose activity, negative = inhibition, usual class: inhibitors; also: % is scaled to controls: 0 for no effect and ±100 for the full control effect; nearly all actives have a fitted effect of over 60% in size
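L3MBTL1 50 nM + b-AHA-H3(1-15)K9me1 75 nM, 30 min RT; compound added, 30 min RT; streptavidin donor/Ni-chelate acceptor beads 10 ug/mL each final, 30 min RT dark; AlphaScreen read.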
JMJD2A Tudor inh – blocks the human JMJD2A Tudor domain | 390,000 tested, 4.4% active | AlphaScreen JMJD2A-Tudor / H3K4me3 peptide binding | Potency, µM (top dose mostly 114 µM), for the others: top-dose activity change, negative = inhibition, usual class: inhibitors | AID 504339; also: % is scaled to controls: 0 for no effect and ±100 for the full control effect; nearly all actives have a fitted effect of over 50% in size
HP1b binding inh – blocks HP1-beta chromodomain binding to methylated histone tails | AlphaScreen HP1-beta / biotin-H3K9me3 peptide binding | Potency, µM (highest dose often 114 µM), for inactives: at the highest dose activity change, negative = inhibition, usual class: inhibitors | 390,000 tested, 0.56% active; also: nearly all actives have a fitted effect of over 70% in size
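AlphaScreen: HP1-beta (50 nM) preformed 30 min with biotin-H3(1-18)K9me3 peptide (50 nM) in PBS pH 7.4, 0.01% Tween-20. Compound added for 30 min at RT, then streptavidin donor/nickel chelate acceptor beads (10 ug/mL) for 30 min.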
G9a inh – blocks human histone lysine methyltransferase G9a. Q96KQ7. Potency, µM (series often up to 102 µM), for the others: top-dose activity, negative = inhibition, most hits filed as inhibitors. 350,000 tested, 8.8% active. G9a H3K9 monomethylation, AlphaScreen, 2 h; also: % is scaled to controls: 0 for no effect and ±100 for the full control effect; nearly all actives have a fitted effect of over 75% in size
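Methyltransferase reactions run at room temperature for 2 h (20 nM enzyme, 500 nM biotin-H3K9 peptide, 20 uM SAM) after a 15 min compound preincubation; product detected by AlphaScreen beads and anti-H3K9me1 antibody.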
Sfp inh – blocks B. subtilis Sfp PPTase activity; Biochemical Sfp PPTase activity, qHTS; Potency, µM, inactives show largest response in the series, negative = inhibition, most hits filed as inhibitors; 310,000 tested, 3.5% active; AID 1490;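 also: the enzyme is Sfp with the accession as filed and its product quenches rhodamine fluorescence; 0% = enzyme reaction without inhibitor and -100% = no enzyme wells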
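With Hepes-Na pH 7.6 buffer containing 10 mM MgCl2, Sfp (15 nM) modified BHQ-2-YbbR (12.5 uM) using rhodamine-CoA (5 uM). Two reads 30 minutes apart at 525/598 nm yielded each well's rate.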
Numbers without * were called inactive; ? = inconclusive; · = no result shown; [ ] = another dose, or the depositor's remark. Rows were chosen to be rich in hits. Some 12% of all compounds tested hit in one or more screens of this group. Calls follow the shape of the dose curve; as a rule, active = well fitted curve in the direction sought with a large enough effect; inconclusive = small, poorly fitted or top-dose-only effect, or another doubt; inactive = no such curve, though single readings can be large; an effect the other way counts as inactive or inconclusive. Potency is read from the fitted curve at half-maximal effect.

SMILES	BAZ2B block	L3MBTL1 block	JMJD2A Tudor inh	HP1b binding inh	G9a inh	Sfp inh
CC(C)C(=O)Nc1ccc(NC(=O)c2ccc3c(c2)OCO3)cc1	9%	-3%	-3%	44%	-21%	16%
CC(=O)Nc1cc(C(=O)NCc2ccccc2Cl)ccc1Sc1ccc(F)cc1	2%	·	-18%	38%	8%[59 µM]	·
COc1ccccc1-c1nc(SCC(=O)Nc2ccc(C)c(C)c2)n[nH]1	1%	·	-18%	38%	-34%[59 µM]	·
CC1=C(c2ccc(Cl)cc2)S(=O)(=O)NC1=NCCCN1CCN(c2cc(C)ccc2C)CC1	-21%	·	16µM*	25%	?	·
COc1ccc(C(O)P(=O)(OC(C)C)c2ccc(N(C)C)cc2)c(OC)c1 (stereo not drawn)	-8%	·	22µM*	18%	15%[0.501 µM]	12%
C/C(=C\c1ccc(F)cc1)C(=O)c1c(C)cc(C)[nH]c1=O	0%	·	-5%	28%	23%	11%
CC(=O)Nc1ccc(-c2csc(NNC(=O)c3ccccc3)n2)cc1	-10%	-8%	-24%	51%	-2%	18µM*
CC(=O)c1ccc(NC(=O)CSc2nnc(Cc3cccn3C)n2-c2ccc(F)cc2)cc1	50µM*	·	?	-8%	50µM*	-9%
C=CCN1C(=O)/C(=C\c2ccco2)C(C(=O)OC)=C1C	45µM*	?	?	-12%	?	20µM*
O=C(COC(=O)Cc1ccc(S(=O)(=O)N2CCOCC2)s1)NCCc1ccccc1	50µM*	·	-27%	4%	?	24%
COc1ccc(CCNc2nc(-c3ccncc3)cs2)cc1OC	-13%	·	-7%[11.4 µM]	11%	·	?
O=C(CSc1nc2scc(-c3ccccc3)c2c(=O)[nH]1)NC1CCCCC1	3%	·	·	·	16%	-6%
N=c1c(C(=O)NCCN2CCOCC2)cc2c(=O)n3ccccc3nc2n1CCc1ccccc1	-12%	·	-32%	17%[57 µM]	?	1%
O=C(COc1ccc([N+](=O)[O-])cc1)Nc1ccc(N2CCN(C(=O)c3ccco3)CC2)cc1	25µM*	·	-14%	52%	·	-6%
CN1C(=O)/C(=C\c2ccco2)N=C1c1ccc(Cl)cc1Cl	?	·	-31%	?	·	-17%
Cc1nnc2n(-c3ccccc3)c(=O)c3ccccc3n12	·	·	-21%	-13%	·	·
Cc1ccc(NC2c3ncccc3C(=O)N2Cc2ccco2)c(C)c1 (stereo not drawn)	-33%	-7%	?	16%	45µM*	3%
COc1ccccc1OC(C)C(=O)Nc1ccccc1C(=O)NCC1CCCO1 (stereo not drawn)	-15%	·	-5%	30%	24%	24%
O=C1CC(=O)N(Cc2cccs2)C(=O)N1	-3%	·	-20%	32%	-44%[12.7 µM]	-22%
CCCc1cc(=O)[nH]c(SCc2cc(=O)oc3cc(C)c(C(C)C)cc23)n1	-4%	3%	-20%	28%	7%[59 µM]	7%
CS(=O)(=O)N1CCC2(CC1)CN(c1cccc(-c3ccccc3)c1)C2	·	·	·	·	40%[12.7 µM]	3%
CN(C)CCCNc1cc(N2CCN(C3CCCCC3)CC2)c2noc3c2c1C(=O)c1ccccc1-3	20µM*	·	35µM*	?	?	·
CCOC(=O)C1CCN(Cc2ccc(F)c(F)c2)CC1	?	·	5.6µM*	?	28µM*	-3%
CC(OC(=O)c1ccc2c(c1)OCO2)C(=O)NC1CCCCC1C (stereo not drawn)	-3%	4%	0%	12%	28µM*	·
Oc1ccc(/C=N/N2CCCCC2)cc1O	?	·	?	?	-10%[2.33 µM]	50µM*
SMILES	BAZ2B block	L3MBTL1 block	JMJD2A Tudor inh	HP1b binding inh	G9a inh	Sfp inh
Cc1ccc([N+](=O)[O-])cc1S(=O)(=O)Nc1ccc(C(=O)N2CCN(C(=O)c3ccco3)CC2)cc1	?	-4%	79µM*	-12%	-11%[2.33 µM]	·
CN(C)CCSc1nnc(-c2ccccc2)o1	11%	-3%	-1%[57.1 µM]	-6%	40µM*	7%
Cc1cc(C)c(NC(=O)C(C)n2nnc3sc(-c4ccccc4)cc3c2=O)c(C)c1 (stereo not drawn)	?	·	?	33%	10µM*	·
COc1ccc(C(=O)NCc2ccccc2OC)cc1	-3%	-13%	1%	29%	-7%[59 µM]	9%
Cc1ccc(-c2c(C)n([O-])c3c([n+]2=O)CCCCC3)cc1	-3%	4%	-5%[57.1 µM]	62%	8%	23%
O=C(O)CCCn1c(=S)[nH]c2c(sc3ccc([N+](=O)[O-])cc32)c1=O	?	-1%	18µM*	32%	8.9µM*	45µM*
NC(=O)CC(NC(=O)c1ccccc1)c1ccc(NCc2ccc(F)cc2)c([N+](=O)[O-])c1 (stereo not drawn)	-26%	·	-35%	-4%	?	-20%
O=C(c1ccc(NS(=O)(=O)c2cccc([N+](=O)[O-])c2)cc1)N1CCN(C(=O)c2ccco2)CC1	6%	10%	-10%	27%	4%[12.7 µM]	·
COC(=O)c1ccc(N2OC3(C)C=CC2CC3)cc1 (stereo not drawn)	10%	-1%	-8%	15%	45µM*	-17%
O=C(CSc1nnc(CNC(=O)c2ccco2)o1)Nc1ccccc1C(F)(F)F	-2%	·	18%	38%	2%[0.501 µM]	5%
COc1ccc(C2Nc3ccccc3C(=O)N2Cc2cccnc2)cc1COc1ccc(NC(C)=O)cc1 (stereo not drawn)	·	·	56µM*	·	·	·
Cc1cc2[nH]c3c4ccccc4nc(C)c3c2cc1C	·	·	?	3%	·	·
O=C(NCC(=O)N(Cc1ccccc1)C(C(=O)NC1CCCC1)c1ccncc1)c1ccco1 (stereo not drawn)	10%	43%	-5%	35%	10µM*	-8%
CC1(C)C[C@@H](O)[C@]2(C)CC[C@]3(C)C(=CCC4[C@@]5(C)CC[C@H](O)[C@](C)(CO)C5CC[C@]43C)[C@@H]2C1 (stereo partly drawn)	·	-1%	-20%	22%	·	·
Cc1cc2nc(-c3ccc(SCC(=O)N4CCN(C(=O)c5ccco5)CC4)nc3)[nH]c2cc1C	-2%	32µM*	?	-5%	?	-5%
COc1ccc(CCN2C(=O)C(O)=C(C(C)=O)C2c2ccccc2OC)cc1OC (stereo not drawn)	-39%	·	?	3%	5%[12.7 µM]	4%
COc1ccc(CCCC(=O)Nc2cc(C)ccc2OC)cc1	6%	·	12%	60%	79µM*	-6%
CN1CCN(C(=S)NC(=O)c2cccc([N+](=O)[O-])c2)CC1	5%	·	-16%	22%	-12%	32µM*
CN(C)C(=O)c1ccc(-c2cncnc2NCc2ccccc2)cc1	·	·	·	·	1%[0.501 µM]	14%
